Source: the supplement of paper PMC7156485
± gives the standard deviation of the averaged measurements.

Test system: HCC1569
Test: cell number relative to DMSO (% of DMSO); higher = more cells (less growth inhibition / toxicity)
Conditions: concentration: 10 µM; 24 h
Outline: (§1)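 Compounds were applied at 10 µM for 24 h at 37 °C, in triplicate, to HCC1569 and TDF cells. The cells were then fixed and stained for H1.0, and nuclei were counterstained with DAPI. Nuclear H1.0 intensity or cell number is reported relative to the plate control as a percent, taking the median of replicates. Smoothing for positional effects was applied to HCC1569 values only.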
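Also: TDF denotes transformed human dermal fibroblasts of mesenchymal origin.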

Going from `Clc1ccc(C(Cn2ccnc2)OCc2csc3c(Cl)cccc23)c(Cl)c1.O=[N+]([O-])O` (configuration not stated) to `C[C@@H](Nc1ncnc2[nH]c(-c3ccc(O)cc3)cc12)c1ccccc1`, the cell number falls from 88.9 to 66.

Compared with `CC(C)Cc1ccc(C(C)C(=O)NO)cc1` (configuration not stated) [Ibuproxam], `CN(C)CCOC(=O)COc1ccc(Cl)cc1.Cl` [Centrophenoxine hydrochloride] is lower in cell number: 103 for the first, 101 for the second.

First: Cl.NCC1OC(C23CC4CC(CC(C4)C2)C3)Cc2c1ccc(O)c2O (configuration not stated)
Second: COc1ccc2c3c1OC1CC(O)C=CC31CCN(C)C2 (configuration not stated) [Galanthamine]
The cell number of the first is lower: 73.5 for the first, 101 for the second.

Compared with `NCC1OC(OC2C(CO)OC(OC3C(O)C(N)CC(N)C3OC3OC(CO)C(O)C(O)C3N)C2O)C(N)C(O)C1O.O=S(=O)(O)O` (configuration not stated) [Paromomycin sulfate], `CCCCCC=CCC=CC=CC=CC(SCC(N)C(=O)O)C(O)CCCC(=O)O` (configuration not stated) [Leukotriene E4] is lower in cell number: 105 for the first, 103 for the second.

Compared with `CCCCCCCCC=CCCCCCCCCCCCCC(=O)O` [14(Z)-Tricosenoic acid], `CCCCCCCC(=O)OCC(CO)OC(=O)CCCCCCC` (configuration not stated) [1,2-Dioctanoyl-SN-glycerol] is lower in cell number: 100 for the first, 98.8 for the second.

Going from `CCN(CC)CCCC(C)Nc1ccnc2cc(Cl)ccc12` (configuration not stated) [Chloroquine] to `C=CC1CN2CCC1CC2C(O)c1ccnc2ccc(OC)cc12.Cl.O.O` (configuration not stated), the cell number falls from 101 to 99.036 ± 0.095.

Compared with `Cc1cc(C)c(NC(=O)CC(CC(=O)[O-])c2cccc3ccccc23)c(C(=O)N2CCC3(CCCC3)CC2)c1.[Na+]` (configuration not stated), `COC(=O)Nc1nc2ccc(C(=O)c3ccccc3)cc2[nH]1` [Mebendazol] is lower in cell number: 105 for the first, 69.2 for the second.

First: C[N+](C)(C)CCOC(=O)CCC(=O)OCC[N+](C)(C)C.[Cl-].[Cl-] [Succinylcholine chloride]
Second: CC1(C)CCC(C)(C)c2cc(C(=O)Nc3ccc(C(=O)O)cc3)ccc21
The cell number of the first is lower: 100 for the first, 101 for the second.

First: c1ccc(-c2ccc(C(c3ccccc3)n3ccnc3)cc2)cc1 (configuration not stated) [Bifonazole]
Second: CNCCC(Oc1ccccc1OC)c1ccccc1.Cl (configuration not stated) [Nisoxetine hydrochloride]
The cell number of the first is higher: 101 for the first, 98.6 for the second.

Compared with `COc1cc(Br)c(S(=O)(=O)Nc2ccc(Cl)c(O[C@@H]3CCN(C)C3)c2)cc1OC`, `Cc1cc(C)c(S(=O)(=O)Nc2cccc(C(F)(F)F)c2)c(C)c1` is higher in cell number: 83.2 for the first, 99.3 for the second.

Compared with `Cn1cnc2c(NCc3ccccc3)nc(NCCO)nc21` [Olomoucine], `CC1=C(CC(=O)O)c2cc(F)ccc2C1=Cc1ccc(S(C)(=O)=O)cc1` [Sulindac sulfone] is higher in cell number: 100 for the first, 104 for the second.

Going from `NC(N)=NC(=O)c1nc(Cl)c(N2CCCCCC2)nc1N` [5-(N,N-hexamethylene)amiloride] to `CON=C(C(=O)NC1C(=O)N2C(C(=O)[O-])=C(CSc3nc(=O)c([O-])nn3C)CSC12)c1csc(N)n1.[Na+].[Na+]` (configuration not stated) [Ceftriaxone sodium], the cell number rises from 96 to 101.

Going from `CC(Oc1c(Cl)cccc1Cl)C1=NCCN1.Cl` (configuration not stated) [Lofexidine.HCl] to `COc1ccc(/C=C2\COc3ccc(C)cc3C2=O)cc1O`, the cell number falls from 98.9 to 58.1.

Compound `Oc1cc(O)cc(/C=C/c2ccc(Br)cc2)c1` [5-[(E)-2-(4-bromophenyl)ethenyl]-1,3-benzenediol] has a cell number of 93.1.

Test system: TDF
Test: as above
Conditions: concentration: 10 µM; 24 h
Outline: as §1

Compared with `CC(C(=O)O)c1ccc(CC2CCCC2=O)cc1` (configuration not stated) [loxoprofen], `CC(C)Cc1ccc(C(C)C(=O)NO)cc1` (configuration not stated) [Ibuproxam] is higher in cell number: 95.9 for the first, 101 for the second.

First: CCOc1cc2ncnc(Nc3cccc(Br)c3)c2cc1OCC [Compound 56]
Second: C[C@@H](Nc1ncnc2[nH]c(-c3ccc(O)cc3)cc12)c1ccccc1
The cell number of the first is higher: 94 for the first, 64.8 for the second.

First: NC(N)=NC(CCC(=O)O)C(=O)O (stereo not drawn) [alpha-Guanidinoglutaric acid]
Second: CCCCCC=CCC=CC=CC=CC(SCC(N)C(=O)O)C(O)CCCC(=O)O (configuration not stated) [Leukotriene E4]
The cell number of the first is higher: 108 for the first, 101 for the second.

Compared with `O=C1OC(=CBr)CCC1c1cccc2ccccc12` (configuration not stated) [Bromoenol lactone], `COC(=O)Nc1nc2ccc(C(=O)c3ccccc3)cc2[nH]1` [Mebendazol] is lower in cell number: 100 for the first, 11.6 for the second.

Compared with `CN1CCN(c2c(F)cc3c(=O)c(C(=O)O)cn4c3c2SCC4)CC1` [Rufloxacin], `Cc1nc(C(=O)N2CCC[C@H]2Cc2nnc(-c3ccccc3)o2)c(-c2ccccc2F)s1` is higher in cell number: 94.7 for the first, 113 for the second.

Going from `CCCCCN(CCCCC)C(=O)C(CCC(=O)O)NC(=O)c1ccc(Cl)c(Cl)c1` (configuration not stated) [Lorglumide] to `CCCCCCCC(=O)OCC(CO)OC(=O)CCCCCCC` (configuration not stated) [1,2-Dioctanoyl-SN-glycerol], the cell number rises from 91.5 to 101.

First: CCCCCC=CCC(O)C=CC=CC=CC(O)CCCC(=O)O [5(S),12(R)-DIHETE all trans]
Second: CCCCCCCCC=CCCCCCCCCCCCCC(=O)O [14(Z)-Tricosenoic acid]
The cell number of the first is lower: 97 for the first, 106 for the second.

Compared with `O=[N+]([O-])c1cccc2c(Br)[nH]nc12` [3-Bromo-7-nitroindazole], `CC(Oc1c(Cl)cccc1Cl)C1=NCCN1.Cl` (configuration not stated) [Lofexidine.HCl] is lower in cell number: 113 for the first, 107 for the second.

Compared with `Cc1cnc(-c2cnc(NCCNc3ccc(C#N)cn3)nc2-c2ccc(Cl)cc2Cl)[nH]1`, `CC(C)c1[nH]n(-c2c(Cl)cccc2Cl)c2nc(Cc3ccc(OCCO)cc3)nc(=O)c1-2` [Cdk/Crk Inhibitor] is lower in cell number: 74.4 for the first, 26.7 for the second.

Going from `Nc1ccc(C(=O)Nc2cccc(-c3nc(N4CCOCC4)c4oc5ncccc5c4n3)c2)cn1` [PIKfyve Inhibitor] to `Cc1cc(C)c(NC(=O)CC(CC(=O)[O-])c2cccc3ccccc23)c(C(=O)N2CCC3(CCCC3)CC2)c1.[Na+]` (configuration not stated), the cell number rises from 56.2 to 102.

Going from `CN1CCCC1c1cccnc1.O=C(O)C(O)C(O)C(=O)O.O=C(O)C(O)C(O)C(=O)O` (single isomer, unassigned; (-)) [(-)-Nicotine hydrogen tartrate salt] to `C=CC1CN2CCC1CC2C(O)c1ccnc2ccc(OC)cc12.Cl.O.O` (configuration not stated), the cell number falls from 103 to 99.4 ± 3.1.

Going from `Clc1ccc(C(Cn2ccnc2)OCc2csc3c(Cl)cccc23)c(Cl)c1.O=[N+]([O-])O` (configuration not stated) to `c1ccc(-c2ccc(C(c3ccccc3)n3ccnc3)cc2)cc1` (configuration not stated) [Bifonazole], the cell number falls from 100 to 98.2.

Compared with `Cl.NCC1OC(C23CC4CC(CC(C4)C2)C3)Cc2c1ccc(O)c2O` (configuration not stated), `COc1ccc2c3c1OC1CC(O)C=CC31CCN(C)C2` (configuration not stated) [Galanthamine] is higher in cell number: 68.9 for the first, 110 for the second.

First: NCC1OC(OC2C(CO)OC(OC3C(O)C(N)CC(N)C3OC3OC(CO)C(O)C(O)C3N)C2O)C(N)C(O)C1O.O=S(=O)(O)O (configuration not stated) [Paromomycin sulfate]
Second: COc1cc(Br)c(S(=O)(=O)Nc2ccc(Cl)c(O[C@@H]3CCN(C)C3)c2)cc1OC
The cell number of the first is higher: 106 for the first, 82.9 for the second.

Going from `CCN(CC)CCCC(C)Nc1ccnc2cc(Cl)ccc12` (configuration not stated) [Chloroquine] to `CN(C)CCOC(=O)COc1ccc(Cl)cc1.Cl` [Centrophenoxine hydrochloride], the cell number falls from 99.6 to 98.6.

Compared with `C[N+](C)(C)CCOC(=O)CCC(=O)OCC[N+](C)(C)C.[Cl-].[Cl-]` [Succinylcholine chloride], `CC1(C)CCC(C)(C)c2cc(C(=O)Nc3ccc(C(=O)O)cc3)ccc21` is lower in cell number: 113 for the first, 104 for the second.

First: Cn1cnc2c(NCc3ccccc3)nc(NCCO)nc21 [Olomoucine]
Second: CNCCC(Oc1ccccc1OC)c1ccccc1.Cl (configuration not stated) [Nisoxetine hydrochloride]
The cell number of the first is higher: 121 for the first, 111 for the second.

First: Cc1cc(C)c(S(=O)(=O)Nc2cccc(C(F)(F)F)c2)c(C)c1
Second: CC1=C(CC(=O)O)c2cc(F)ccc2C1=Cc1ccc(S(C)(=O)=O)cc1 [Sulindac sulfone]
The cell number of the first is lower: 90 for the first, 117 for the second.

Going from `NC(N)=NC(=O)c1nc(Cl)c(N2CCCCCC2)nc1N` [5-(N,N-hexamethylene)amiloride] to `CON=C(C(=O)NC1C(=O)N2C(C(=O)[O-])=C(CSc3nc(=O)c([O-])nn3C)CSC12)c1csc(N)n1.[Na+].[Na+]` (configuration not stated) [Ceftriaxone sodium], the cell number rises from 85.1 to 99.8.

Compared with `Oc1cc(O)cc(/C=C/c2ccc(Br)cc2)c1` [5-[(E)-2-(4-bromophenyl)ethenyl]-1,3-benzenediol], `COc1ccc(/C=C2\COc3ccc(C)cc3C2=O)cc1O` is lower in cell number: 98.8 for the first, 28 for the second.
